For 31 molecules, outcome, max response and Potency results are on record in PubChem BioAssay (NCATS).

The subject of experiment [1] is CRL-7250. Briefly: Cytotoxic Profiling of Annotated Libraries Using Quantitative High-Throughput Screening (AID 1296008). For max response: % is set by controls: 0 for no effect and ±100 for the full control effect. The note with it: Five cell lines viability, CellTiter-Glo ATP luminescence, 48-72 h; max response: active compounds read low. In short, it runs like this: (§1)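 Cytotoxicity was measured as CellTiter-Glo ATP luminescence, read after 10 min at room temperature. Compound treatment of the cells lasted 48 or 72 hr at 37 degrees Celsius in a qHTS format.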

Experiment [2] has as its system HEK293. The description is as above. The conditions noted are these: Five cell lines viability, CellTiter-Glo ATP luminescence, 48-72 h; max response: active compounds read low. In outline: as §1
The test system of experiment [3] is PC15. The experiment can be described thus: qHTS profiling for inhibitors of Plasmodium falciparum proliferation (AID 504749). The conditions noted are these: P. falciparum in erythrocytes, SYBR Green DNA, 72 h. In short, it runs like this: (§2)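 SYBR Green fluorescence of parasite DNA, read after lysis and overnight dark incubation, measured growth over 72 h in erythrocyte culture at 0.3% parasitemia and 2.5% hematocrit. Data normalised to DMSO and 0.29 uM artemisinin, with plate-drift correction.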

In experiment [4] the test system is PC26. The experiment is described as above. The conditions noted are these: P. falciparum in erythrocytes, SYBR Green DNA, 72 h. In outline: as §2
Experiment [5] deals with SC27B. Described as above. The conditions noted are these: P. falciparum in erythrocytes, SYBR Green DNA, 72 h. In short, it runs like this: as §2
For experiment [6], the system named is TAB109. Described as above. The note with it: P. falciparum in erythrocytes, SYBR Green DNA, 72 h. In outline: as §2
Experiment [7] has as its system TAB113. Described as above. The note with it: P. falciparum in erythrocytes, SYBR Green DNA, 72 h. In short, it runs like this:
as §2

In experiment [8] the test system is TAB165. The experiment is described as above. The note with it: P. falciparum in erythrocytes, SYBR Green DNA, 72 h. In outline:
as §2

In experiment [9] the test system is W2. The description is as above. The conditions noted are these: P. falciparum in erythrocytes, SYBR Green DNA, 72 h. In outline:
as §2

Records with an inconclusive call do not appear. A number with no mark means an inactive call. Calls of active or inactive are those of the source. Calls come from the whole dose curve; as a rule, active = well fitted inhibition curve with a large enough effect; inconclusive = small, poorly fitted or top-dose-only effect; inactive = flat fitted curve, though single readings scatter.
Note: nearly all actives have a fitted effect of over 60% in size.
Potency is the fitted concentration of half-maximal effect.

For `COc1cc2c(cc1OC)CC(=O)N(CCCNC[C@H]1Cc3cc(OC)c(OC)cc31)CC2`, the molecule was called inactive in experiment [1]. In addition, the max response in experiment [2] is -6.01%. Turning to `C[C@@H](Oc1cc(-n2cnc3ccc(OC4CCN(C)CC4)cc32)sc1C(N)=O)c1ccccc1C(F)(F)F`, the Potency in experiment [2] was 0.0411 µM (active). In the case of `COc1ccc2c(OC)c3ccoc3nc2c1OC`, the max response is -6.93% in experiment [1] and -25.3% in experiment [2]. Turning to `C=C[C@H]1C(O[C@@H]2O[C@H](CO)[C@@H](O)[C@H](O)[C@H]2O)OC=C2C(=O)N3CCc4c([nH]c5ccccc45)[C@H]3C[C@H]21` (some centres not stated), in [1], the result was inactive. Also, the max response in [2] was -11.2%. Consider `COc1c2c(cc3c1-c1c(cc4c(c1OC)OCO4)CC(C)C(C)C3)OCO2` (configuration not stated), for which the results for the max response in experiment [1] and in experiment [2] were 1.23% and -21.6%, respectively. Consider `Cc1ccc(NC(=O)Nc2cc(C(F)(F)F)ccc2F)cc1Nc1ccc2c(c1)NC(=O)/C2=C\c1ccc[nH]1`, for which the Potency in experiment [2] is 11.6 µM (active). On to `C/C=C1\[C@H](O[C@@H]2O[C@H](CO)[C@@H](O)[C@H](O)[C@H]2O)OC=C(C(=O)OC)[C@H]1CC(=O)OC[C@H]1O[C@@H](OCCc2ccc(O)cc2)[C@H](O)[C@@H](O)[C@@H]1O`, for which the max response in experiment [1] was -9.74%; in [2], 0.429%. As to `CC1(C)CCC[C@@]2(C)C1[C@H](OC(=O)/C=C/C=C/C(=O)O)C=C1COC(=O)[C@@]12O` (some centres not stated), the max response in experiment [2] was -4.94%.

On to `CC1=C2C(O)C(=O)OC(c3ccoc3)C2(C)CCC1O` (configuration not stated), for which the max response in [2] was -2.84%. Take `CC(=O)NC[C@H]1CN(c2ccc(N3CCN(C(=O)CO)CC3)c(F)c2)C(=O)O1`: the Potency in experiment [2] is 13 µM (active). Turning to `C=C(C)C1CCC(C)C12CC(O)C1(C)OC1C2OC(=O)C(N)CCC(=O)O` (configuration not stated), the max response in experiment [2] was -1.87%. On the same count and under the same terms, in the case of `COC(=O)C1=CO[C@@H](O[C@@H]2O[C@H](CO)[C@@H](O)[C@H](O)[C@H]2O)[C@@H]2[C@@](C)(O)[C@@H](OC(=O)/C=C/c3ccc(O)cc3)C[C@]12O` it was 3.54%. Consider `CCCCC1CCN(CCCC(=O)c2ccccc2C)CC1`, for which, in experiment [2], the Potency was 16.4 µM (active). On the same count and under the same terms, in the case of `CC(=O)c1cc(C(=O)N[C@@H](C)Cn2ccc(-c3ccc(C#N)c(Cl)c3)n2)[nH]n1` it was 23.1 µM (active); in that of `CC(C)(C(=O)NCC(F)(F)C(F)(F)F)C(=O)NC1C(=O)Nc2ccccc2-c2ccccc21` (configuration not stated), 5.8 µM (active).

With `CCN(CC)Cc1ccc(C(=O)N(CCc2ccccc2OC)[C@@H]2CCNC2)cc1`, the Potency in experiment [2] is 5.63 µM (active).

Turning to `C=CC(=O)N1CCN(C(=O)CNc2cc(I)c(Cl)cc2O)CC1`, the Potency in experiment [2] was 13 µM (active).

As to `C[C@@H]1CC[C@@]2(OC1)O[C@H]1C[C@H]3[C@@H]4CC=C5C[C@@H](O)CC[C@]5(C)[C@H]4CC[C@]3(C)[C@H]1[C@@H]2C`, the max response in experiment [1] was 3.2%; in [2], -1.54%.

For `O=C(O)[C@H](Cc1ccc(Nc2nccc3ccncc23)cc1)NC1=C(Br)C(=O)C12CCCCC2`, the max response in [2] was -11.7%. With `CC(C)(C#N)c1ccc(N2C(=O)OCc3cnc4ccc(-c5cnc6ccccc6c5)cc4c32)cc1`, in experiment [2], the Potency was 7.31 µM (active).

On to `C=C[C@H]1[C@H](O[C@@H]2O[C@H](CO)[C@@H](O)[C@H](O)[C@H]2O)OC=C(C(=O)OC)[C@H]1CC(=O)O`, for which the max response in [1] was -13.3%; in [2] it was 3.67%.

Regarding `Cc1c(CN2CCN(C(=O)C(C)O)CC2)sc2c(N3CCOCC3)nc(-c3cnc(N)nc3)nc12` (configuration not stated), the Potency in experiment [2] was 0.651 µM (active).

With `C[C@@H]([C@@H](O)c1ccc(O)cc1)N1CCC(O)(c2ccccc2)CC1`, the max response in experiment [1] is 0.694%; in experiment [2], -2%.

Consider `CC(=O)O[C@H]1C[C@@]2(C)[C@@H](CC[C@H]3[C@@]4(C)C=CC(=O)[C@@H](C)[C@@H]4[C@H](O)C(=O)[C@@]32C)/C1=C(/CCC=C(C)C)C(=O)O`, for which the figures for the max response in experiment [1] and in experiment [2] were -28.1% and -6.72%, respectively. Turning to `CC[C@]1(O)CC2CN(CCc3c([nH]c4ccccc34)[C@@](C(=O)OC)(c3cc4c(cc3OC)N(C)[C@H]3[C@@](O)(C(=O)OC)[C@H](OC(C)=O)[C@]5(CC)C=CCN6CC[C@]43[C@@H]65)C2)C1` (some centres not stated), the Potency in experiment [3] was 5.01 µM (active); in experiment [4], 1.69 µM (active); in experiment [5] it was 3.55 µM (active); in experiment [6], 1 µM (active); in experiment [7], 3.98 µM (active); in experiment [8] it was 2 µM (active). In addition, the Potency was 0.478 µM (active) in experiment [9], 0.259 µM (active) in experiment [1] and 0.0651 µM (active) in experiment [2]. As for `C=C1C(O)CC2C(C(=O)O)=COC(O[C@@H]3O[C@H](COC(=O)/C=C/c4ccc(O)cc4)[C@@H](O)[C@H](O)[C@H]3O)C12` (some centres not stated), the result in experiment [2] was inactive. `C[C@@H]1CC[C@]2(C(=O)O[C@@H]3O[C@H](CO)[C@@H](O)[C@H](O)[C@H]3O)CC[C@]3(C)C(=CCC4[C@@]5(C)C[C@@H](O)[C@H](O)[C@](C)(C(=O)O)C5CC[C@]43C)[C@@H]2[C@]1(C)O` (some centres not stated): the molecule was called inactive in experiment [1]. Besides, the max response in [2] was 2.11%.

Turning to `O=C(O)C1CN(Cc2ccc(-c3nc4cc(Cc5ccccc5F)ccc4s3)c(F)c2)C1`, the max response in experiment [1] was 1.29%; in [2], -0.852%. Taken in the same sequence, the figures for `C[C@]12C=C[C@@]3(CCC4[C@](C)(CO)CCC[C@@]4(C)C3CC1)C2` (some centres not stated) were -1.08% and -17.4%. For the molecule `CC(=O)NC1=NN(C(C)=O)C(C)(c2ccccc2)S1` (configuration not stated), the max response in experiment [1] is -15.8%. In addition, in [2], the Potency is 4.11 µM (active). Turning to `CO[C@H]1C[C@@H]2CC[C@@H](C)[C@@](O)(O2)C(=O)C(=O)N2CCCC[C@H]2C(=O)O[C@H]([C@H](C)C[C@@H]2CC[C@@H](OP(C)(C)=O)[C@H](OC)C2)CC(=O)[C@H](C)/C=C(\C)[C@@H](O)[C@@H](OC)C(=O)[C@H](C)C[C@H](C)/C=C/C=C/C=C/1C`, in [2], the Potency was 0.0063 µM (active).
